“And” between values parts separate entries of the source, which are not always exact repeats. Equal values may be shown once. The whole screen tested about 5,500 compounds, of which about 2,000 (36%) were called active. Another 18% or so got no clear call; they are omitted. No stated cut-off is given here; in the data, active means normalized growth mostly below about 0.91 (no sharp cut-off); inconclusive means no clear call, values can overlap the other calls; inactive means mostly above about 0.92. The list shows a part of the results.
Test: chemical genetic growth profiling, strain panel (AID 1159580);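 further: tested at 20 µM; growth read once vehicle control cultures reached saturation at 30 °C; 1 = growth at the plate median or of vehicle wells; lower values mean less growth of the strain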
Conditions: S. cerevisiae deletion strains, growth OD

Measured: normalized growth

Cc1cc(C(C)(C)CC(C)(C)C)ccc1OCCOCC[N+](C)(C)Cc1ccccc1
active: locus YAL013W, strain DEP1, active compounds read low 0.056 | locus YAL021C, strain ccr4, active compounds read low 0.0621 | locus YAL026C, strain drs2, active compounds read low 0.0577 | locus YAL030W, strain snc1, active compounds read low 0.0548 | locus YBL061C, strain skt5, active compounds read low 0.0577 | locus YBR009C, strain hhf1, active compounds read low 0.0593 | locus YBR021W, strain FUR4, active compounds read low 0.0884 | locus YBR023C, strain chs3, active compounds read low 0.0588 | locus YBR171W, strain sec66, active compounds read low 0.0729 | locus YBR229C, strain ROT2, active compounds read low 0.0513 | locus YBR231C, strain swc5, active compounds read low 0.0584 | locus YBR279W, strain paf1, active compounds read low 0.0568 | locus YCL011C, strain gbp2, active compounds read low 0.0539 | locus YCL016C, strain dcc1, active compounds read low 0.0604 | locus YCL029C, strain bik1, active compounds read low 0.0578 | locus YCL061C, strain MRC1, active compounds read low 0.0639 | locus YCL069W, strain vba3, active compounds read low 0.0588 | locus YCR088W, strain abp1, active compounds read low 0.0592 | locus YDL005C, strain med2, active compounds read low 0.0722 | locus YDL035C, strain GPR1, active compounds read low 0.0517 | locus YDL040C, strain nat1, active compounds read low 0.0573 | locus YDL074C, strain BRE1, active compounds read low 0.0803 | locus YDL101C, strain DUN1, active compounds read low 0.0608 | locus YDL134C, strain PPH21, active compounds read low 0.0535 | locus YDL185W, strain tfp1, active compounds read low 0.0735 | locus YDL192W, strain arf1, active compounds read low 0.0575 | locus YDR001C, strain nth1, active compounds read low 0.0561 | locus YDR069C, strain doa4, active compounds read low 0.0594 | locus YDR101C, strain arx1, active compounds read low 0.0572 | locus YDR137W, strain rgp1, active compounds read low 0.0892 | locus YDR159W, strain sac3, active compounds read low 0.0785 | locus YDR162C, strain NBP2, active compounds read low 0.0508 | locus YDR195W, strain ref2 0.112 | locus YDR297W, strain sur2, active compounds read low 0.0548 | locus YDR318W, strain mcm21, active compounds read low 0.0609 | locus YDR334W, strain swr1, active compounds read low 0.0602 | locus YDR335W, strain msn5, active compounds read low 0.0584 | locus YDR388W, active compounds read low 0.0542 | locus YDR392W, strain spt3, active compounds read low 0.0691 | locus YDR502C, strain sam2, active compounds read low 0.0626 | locus YEL003W, strain gim4, active compounds read low 0.0521 | locus YEL037C, strain rad23, active compounds read low 0.0554 | locus YEL061C, strain CIN8 (second series), active compounds read low 0.0588 | locus YEL061C, strain CIN8, active compounds read low 0.0504 | locus YER015W, strain faa2, active compounds read low 0.0619 | locus YER016W, strain bim1, active compounds read low 0.0588 | locus YER110C, active compounds read low 0.0699 | locus YER111C, strain swi4, active compounds read low 0.0695 | locus YER155C, strain BEM2 (second series), active compounds read low 0.0851 | locus YER155C, strain BEM2, active compounds read low 0.0684 | locus YER167W, strain BCK2, active compounds read low 0.0531 | locus YFR010W, strain ubp6, active compounds read low 0.0641 | locus YGL078C, strain dbp3, active compounds read low 0.0843 | locus YGL086W, strain mad1, active compounds read low 0.0561 | locus YGL167C, strain pmr1, active compounds read low 0.0723 | locus YGL173C, strain kem1, active compounds read low 0.0635 | locus YGL227W, strain vid30, active compounds read low 0.0611 | locus YGL240W, strain doc1, active compounds read low 0.0709 | locus YGL248W, strain PDE1, active compounds read low 0.05 | locus YGL253W, strain hxk2, active compounds read low 0.0523 | locus YGR135W, strain pre9, active compounds read low 0.0617 | locus YGR252W, strain gcn5, active compounds read low 0.165 | locus YHR013C, strain ard1, active compounds read low 0.0989 | locus YHR027C, strain rpn1, active compounds read low 0.0592 | locus YHR030C, strain SLT2, active compounds read low 0.0522 and 0.101 | locus YHR079C, strain IRE1 (second series), active compounds read low 0.0549 | locus YHR079C, strain IRE1, active compounds read low 0.104 | locus YHR094C, strain hxt1, active compounds read low 0.0561 | locus YHR129C, strain ARP1, active compounds read low 0.0578 | locus YHR142W, strain chs7, active compounds read low 0.072 | locus YHR200W, strain rpn10, active compounds read low 0.0568 | locus YIL066C, strain RNR3, active compounds read low 0.054 | locus YIL073C, strain SPO22, active compounds read low 0.12 | locus YIL125W, strain kgd1, active compounds read low 0.0749 | locus YIR030C, strain dcg1, active compounds read low 0.0563 | locus YJL092W, strain hpr5, active compounds read low 0.0568 | locus YJL095W, strain BCK1 (second series), active compounds read low 0.0554 | locus YJL095W, strain BCK1, active compounds read low 0.0585 and 0.103 | locus YJL115W, strain asf1, active compounds read low 0.0691 | locus YJL129C, strain trk1, active compounds read low 0.0794 | locus YJL134W, strain LCB3, active compounds read low 0.0506 | locus YJL154C, strain vps35, active compounds read low 0.0594 | locus YJL164C, strain tpk1, active compounds read low 0.057 | locus YJL166W, strain qcr8, active compounds read low 0.0596 | locus YJL168C, strain set2, active compounds read low 0.0557 | locus YJL187C, strain SWE1 (second series), active compounds read low 0.0514 | locus YJL187C, strain SWE1, active compounds read low 0.0563 | locus YJR043C, strain POL32, active compounds read low 0.0648 | locus YJR066W, strain TOR1, active compounds read low 0.00362 | locus YKL009W, strain mrt4, active compounds read low 0.213 | locus YKL068W, active compounds read low 0.172 | locus YKL085W, strain MDH1 (second series), active compounds read low 0.0866 | locus YKL085W, strain MDH1, active compounds read low 0.0866 | locus YKL160W, strain elf1, active compounds read low 0.0603 | locus YKR001C, strain vps1, active compounds read low 0.0608 | locus YKR026C, strain gcn3, active compounds read low 0.0637 | locus YKR091W, strain srl3, active compounds read low 0.0576 | locus YLL001W, strain dnm1, active compounds read low 0.0592 | locus YLL026W, active compounds read low 0.056 | locus YLL041C, strain sdh2, active compounds read low 0.0575 | locus YLR027C, strain aat2, active compounds read low 0.0549 | locus YLR039C, strain RIC1, active compounds read low 0.0893 | locus YLR058C, strain SHM2, active compounds read low 0.052 | locus YLR102C, strain apc9, active compounds read low 0.0571 | locus YLR113W, strain HOG1, active compounds read low 0.119 | locus YLR221C, strain rsa3, active compounds read low 0.0575 | locus YLR258W, strain gsy2, active compounds read low 0.0566 | locus YLR262C, strain YPT6 (second series), active compounds read low 0.0719 | locus YLR262C, strain YPT6, active compounds read low 0.0979 | locus YLR268W, strain sec22, active compounds read low 0.0813 | locus YLR320W, strain mms22, active compounds read low 0.0724 | locus YLR330W, strain CHS5, active compounds read low 0.0528 | locus YLR342W, strain FKS1 (second series), active compounds read low 0.0706 | locus YLR342W, strain FKS1, active compounds read low 0.0618 | locus YLR357W, strain rsc2, active compounds read low 0.114 | locus YLR370C, strain arc18, active compounds read low 0.0577 | locus YLR371W, strain rom2, active compounds read low 0.0597 | locus YLR384C, strain iki3, active compounds read low 0.0598 | locus YLR418C, strain cdc73, active compounds read low 0.0929 | locus YML016C, strain PPZ1, active compounds read low 0.0514 | locus YML032C, strain rad52, active compounds read low 0.0687 | locus YML120C, strain ndi1, active compounds read low 0.0557 | locus YML124C, strain tub3, active compounds read low 0.0571 | locus YMR058W, strain fet3, active compounds read low 0.0582 | locus YMR078C, strain ctf18, active compounds read low 0.0671 | locus YMR125W, strain sto1, active compounds read low 0.073 | locus YMR129W, active compounds read low 0.0561 | locus YMR205C, strain PFK2, active compounds read low 0.0818 | locus YMR223W, strain ubp8, active compounds read low 0.0638 | locus YMR231W, strain pep5, active compounds read low 0.0634 | locus YMR307W, strain GAS1, active compounds read low 0.113 | locus YNL067W, strain RPL9B, active compounds read low 0.051 | locus YNL071W, strain lat1, active compounds read low 0.0592 | locus YNL153C, strain GIM3, active compounds read low 0.0542 | locus YNL183C, strain NPR1, active compounds read low 0.00188 | locus YNL209W, strain ssb2, active compounds read low 0.0576 | locus YNL233W, strain BNI4, active compounds read low 0.0574 | locus YNL248C, strain rpa49, active compounds read low 0.0804 | locus YNL250W, strain rad50, active compounds read low 0.109 | locus YNL271C, strain bni1, active compounds read low 0.0656 | locus YNL298W, strain CLA4, active compounds read low 0.0604 | locus YNL307C, strain MCK1, active compounds read low 0.0681 | locus YNL322C, strain KRE1 (second series), active compounds read low 0.0636 | locus YNR049C, strain mso1, active compounds read low 0.0552 | locus YNR052C, strain pop2, active compounds read low 0.0587 | locus YOL006C, strain TOP1, active compounds read low 0.115 | locus YOL147C, strain pex11, active compounds read low 0.0557 | locus YOR001W, strain rrp6, active compounds read low 0.0651 | locus YOR061W, strain CKA2, active compounds read low 0.0485 | locus YOR069W, strain VPS5, active compounds read low 0.0867 | locus YOR070C, strain gyp1, active compounds read low 0.0566 | locus YOR080W, strain dia2, active compounds read low 0.0634 | locus YOR083W, strain WHI5, active compounds read low 0.0581 | locus YOR106W, strain vam3, active compounds read low 0.0627 | locus YOR136W, strain idh2, active compounds read low 0.0687 | locus YOR144C, strain elg1, active compounds read low 0.0552 | locus YOR184W, strain ser1, active compounds read low 0.0763 | locus YOR231W, strain MKK1, active compounds read low 0.103 | locus YOR265W, strain rbl2, active compounds read low 0.055 | locus YOR270C, strain vph1, active compounds read low 0.0945 | locus YOR290C, strain snf2, active compounds read low 0.0584 | locus YOR316C, strain cot1, active compounds read low 0.056 | locus YPL051W, strain arl3, active compounds read low 0.0608 | locus YPL055C, strain LGE1, active compounds read low 0.0718 | locus YPL078C, strain atp4, active compounds read low 0.0619 | locus YPL106C, strain sse1, active compounds read low 0.0907 | locus YPL240C, strain hsp82, active compounds read low 0.057 | locus YPL256C, strain CLN2, active compounds read low 0.105 | locus YPR119W, strain clb2, active compounds read low 0.0584 | locus YPR141C, strain kar3, active compounds read low 0.0826 | locus YPR163C, strain tif3, active compounds read low 0.0658 | locus YPR167C, strain met16, active compounds read low 0.059 | strain wtn01, active compounds read low 0.0645

— PubChem BioAssay AID1159580 (chemical genetic matrix, 2015)
